# According to PubChem BioAssay (NCI):
# The panel holds about 83,000 compounds, 20% with a hit somewhere; the sample as a whole holds those more often.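 Step 1: grow cells in 96-well plates. Step 2: add test compound at a single concentration. Step 3: incubate 48 h. Step 4: record percent growth.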 Unmarked numbers belong to inactive results. Calls of active or inactive are those of the source. The calls were made as follows: active = growth percent below 10; inactive = the rest.
# Tests used:
# Test in all cases: NCI-60 one-dose screen, 48 h (100 = growth as untreated, 0 = no growth, -100 = all killed)
# Details in all cases: 10 µM unless noted
# [1] = tested on: T-47D breast
# [2] = tested on: BT-549 breast
# [3] = tested on: MDA-MB-435 melanoma
# [4] = tested on: SW-620 colon
# [5] = tested on: MCF7 breast
# [6] = tested on: HCT-116 colon
# [7] = tested on: HCC-2998 colon
# [8] = tested on: KM12 colon
SMILES,growth [1],growth [2],growth [3],growth [4],growth [5],growth [6],growth [7],growth [8]
O=C(NCCN1CCCCC1)n1cc(-c2ccncc2)c(-c2ccc(Cl)c(O)c2)n1,79.2%,68.9%,58.9%,100%,91%,44.6%,113%,102%
O=C1OCC2=C1C(c1ccccc1)c1cc3c(cc1N2CCO)CCC3 (stereo not drawn),37.8%,-1.32% (active),-31.9% (active),21.5%,-3.45% (active),4.41% (active),-19.8% (active),11.2%
O=c1oc2ccccc2cc1-c1cc(-c2ccc(-c3cc(-c4cc5ccccc5oc4=O)nc(-c4cc5ccccc5oc4=O)c3)cc2)cc(-c2cc3ccccc3oc2=O)n1,91.1%,106%,114%,110%,68.6%,97%,110%,103%
CCC(=O)NC1=C(Cl)C(=O)C(NC(=O)CC)=C(Cl)C1=O,-54.4% (active),119%,136%,-72.1% (active),28.3%,-93.1% (active),103%,109%
CC(NC(=O)c1ccccc1)C(=O)Nc1ccccc1 (stereo not drawn),117%,104%,112%,108%,97.9%,97.2%,99.4%,108%
CC(C)[C@@]12C[C@@H](OC(=O)[C@H]3CO3)[C@@](C)(O1)[C@@H]1CC[C@@H](C)[C@H]1[C@@H]2OC(=O)/C=C/c1ccccc1,49.4%,21.4%,98.2%,94.8%,62.4%,65.8%,105%,103%
CN1CCC2(CC1)N=C(SCC(=O)Nc1cnc3ccccc3c1)C(c1ccc(Br)cc1)=N2,10.5%,59.4%,1.84% (active),-6.58% (active),-42.7% (active),-90.7% (active),-51.3% (active),41.6%
Cc1ccc(OC2=C(C#N)C(=N)N3C(=NN2)Sc2c(C)ccc(C)c23)cc1,84.8%,105%,106%,102%,91%,106%,106%,106%
CC(=O)Nc1c(Br)cc2c(c1Br)Cc1cc(Br)ccc1-2,38.9%,77.3%,69.3%,41.7%,59.9%,46.6%,102%,59.6%
COc1cc(C2CC(=O)Nc3c2cnn3C)cc(OC)c1OC (stereo not drawn),96.1%,99.4%,105%,108%,97.1%,100%,108%,105%
O=C(CCl)Nc1ccc2c(c1)C(=O)c1ccccc1C2=O,-71% (active),-45.3% (active),13.1%,-78.6% (active),-25% (active),-28.6% (active),69%,54.9%
COc1cc(C2CC(c3cccc(Nc4ccnc5cc(Cl)ccc45)c3)=NN2C=O)cc(OC)c1OC (stereo not drawn),-4.07% (active),-36% (active),-68.1% (active),13.1%,2.77% (active),7.38% (active),37.4%,9.52% (active)
COc1cccc(-c2nc3sccn3c2-c2ccnc(NCCN3CCCN(C)S3(=O)=O)n2)c1,72.4%,100%,57.7%,131%,106%,78.1%,114%,100%
Oc1ccc(-c2nnc3c4[nH]ccc4ncn23)cc1,93.4%,89.2%,97.5%,108%,92.1%,88.8%,105%,104%
CN(C)c1nc(-c2cccs2)n2nc(-c3ccc(Cl)cc3)cc2n1,30.7%,68.7%,63.1%,56.8%,66.2%,6.95% (active),48.9%,72.5%
O=C(Nc1ccccc1)c1cc2ccccc2s1,38.1%,95.9%,109%,101%,46.8%,75.8%,48.9%,29.8%
CC(=O)Oc1ccccc1C(=O)Nc1ncc([N+](=O)[O-])s1,61.7%,-29.4% (active),24.2%,26.7%,49.7%,3.62% (active),23.3%,24.7%
COc1cc2ncnc(Nc3ccc(S(=O)(=O)Nc4nccs4)cc3)c2cc1OCCCN1CCOCC1,106%,119%,101%,103%,105%,100%,104%,101%
CCCCCCCCCCCCCCCCCC(=O)[O][Sn]([CH2]CCC)([CH2]CCC)[CH2]CCC,-78.9% (active),-94.3% (active),-87.2% (active),-83.6% (active),-93.1% (active),-96.2% (active),-99.1% (active),-96.2% (active)

SMILES,growth [1],growth [2],growth [3],growth [4],growth [5],growth [6],growth [7],growth [8]
N/C(=N\O)c1ncc(-c2ccc(C(F)(F)F)cc2)c(NC2CCCCCC2)n1,-57.3% [100 µM] (active),-93.2% [100 µM] (active),-84.2% [100 µM] (active),-67.4% [100 µM] (active),-92.8% [100 µM] (active),-95.8% [100 µM] (active),-95.6% [100 µM] (active),-90.1% [100 µM] (active)
CC(C)CCC(=O)[C@@H](C)[C@H]1[C@@H](OC2OCC(O)C(O)C2NS(C)(=O)=O)C[C@H]2[C@@H]3CC=C4C[C@@H](O)CC[C@]4(C)[C@H]3CC[C@]12C (stereo partly drawn),43.6%,22%,1.92% (active),11.9%,17.1%,24.9%,67.2%,47%
CCCCCCCCCCCC1=NC(C)(C)CN1CC(C)O (stereo not drawn),58.9%,67.8%,-7.43% (active),52%,25.8%,22.8%,-60.8% (active),34%
C=C(COC(C)=O)[C@H]1CC/C(C)=C/CC/C(C)=C/CC[C@@]2(C)O[C@H]2C1,109%,105%,113%,112%,91.1%,98.2%,112%,98.6%
Cc1nn(-c2ccccc2)c2nc3c(nc12)C1=NCCN1C(c1ccc(Cl)cc1)N3 (stereo not drawn),75.1%,98.3%,51.5%,76.6%,35.3%,68.8%,-25.2% (active),66%
COc1ccc(-c2cc(-c3cn(-c4cccc(Cl)c4)nc3-c3ccc(OC)cc3)[nH]c(=S)n2)cc1,72.1%,103%,63.5%,66.6%,86.1%,69.7%,55.2%,86.7%
O=C(c1ccc(OCCN2CCCCC2)cc1)c1c(-c2ccc(O)cc2)sc2cc(O)ccc12,65.5%,66.4%,90.5%,98.2%,31.9%,76.2%,103%,103%
CC(C)=CC[C@@H]1CC2(CC=C(C)C)C(=O)C(OC3(C(=O)c4ccccc4)C(=O)C4(CC=C(C)C)C[C@@H](CC=C(C)C)C(C)(C)C(CC=C(C)C)(C4=O)C3=O)(C(=O)c3ccccc3)C(=O)C(CC=C(C)C)(C2=O)C1(C)C (stereo partly drawn),1.58% (active),-2.41% (active),6.28% (active),9.62% (active),2.12% (active),-33.4% (active),10.7%,6.68% (active)
COc1ccccc1CNCCCN1C(=O)c2ccc3c4c(ccc(c24)C1=O)C(=O)N(CCCNCCCN)C3=O,-21.6% (active),55%,-69.4% (active),-7.85% (active),-42.7% (active),-1.03% (active),-5.58% (active),1.76% (active)
Cc1c(C(N)=O)sc2ncn(CC(=O)NN=C3CCCCC3)c(=O)c12,103%,99.4%,99%,97.4%,109%,95.1%,106%,115%
c1ccc2oc(-c3cnc4nonc4n3)cc2c1,79.7%,95.8%,109%,94%,88.5%,90.1%,120%,112%
O=C1/C(=C/c2cc(F)cc(F)c2)Cc2cc(F)cc(F)c21,107%,96.5%,94.8%,99.2%,56.7%,79.8%,105%,92.6%
CCCCOC(=O)c1cc(O)c(O)c(O)c1,61%,67.4%,74.8%,80.2%,84.9%,64.9%,92.5%,69%
Cc1ccccc1NC(=O)c1sc2nc3c(cc2c1N)C(=O)CCC3,43.9%,55.6%,-12.9% (active),25.4%,21.7%,34.5%,67%,19.2%
COc1cc(C2CC(c3ccccc3)=NN2C=O)ccc1Oc1ccnc2cc(Cl)ccc12 (stereo not drawn),33.6%,46%,36%,87.9%,50.5%,54.7%,87.4%,49.9%
N#CCCn1cnc2c(N)ncnc21,95.4%,103%,102%,102%,97.1%,99.1%,113%,106%
Cc1cc(N)cc(C)c1-c1c(Br)cc(N)cc1Br,36.3%,35.8%,-44.3% (active),34.5%,27.1%,23.3%,42.3%,23.8%
O=C(N/N=C/c1ccccc1O)c1ccncc1,33.6%,57%,82.5%,66.1%,23.1%,48.7%,64.5%,34.3%
CCCCCCCCCCCC1=NC(C)(C)CN1C(C)C,36.3%,77.9%,11.2%,47.8%,27.8%,21.5%,-58.5% (active),25.3%

SMILES,growth [1],growth [2],growth [3],growth [4],growth [5],growth [6],growth [7],growth [8]
COc1cc([N+](=O)[O-])cc(OC)c1OC,112%,108%,117%,105%,96.5%,113%,107%,108%
COC(=O)CSc1ccc(Cl)cc1,98.7%,105%,107%,106%,97.2%,95.5%,97.4%,111%
COc1cc(Nc2ncccc2/C=C/C(=O)c2cc(OC)c(OC)c(OC)c2)cc(OC)c1OC,34.1%,100%,61.4%,71.9%,9.35% (active),60.6%,93.5%,71.1%
CC(C)c1cccc(C#N)c1,95.7%,102%,101%,107%,95.1%,101%,102%,111%
COc1cc2c(cc1OC)-c1cc(OC)c(OC)cc1C(CN(C)C)C2 (stereo not drawn),69.3% [100 µM],45.8% [100 µM],63.8% [100 µM],82.4% [100 µM],62% [100 µM],70.7% [100 µM],85.6% [100 µM],82.1% [100 µM]
Clc1ccc(C2=NN[C@H](c3cn(-c4ccccc4)nc3-c3ccccc3)C2)cc1,46.4%,92.7%,47.3%,48.7%,66.2%,0.0078% (active),90.7%,74%
CC1(C)OC2OC3C(CN)OC(c4ccccc4)OC3C2O1 (stereo not drawn),92.6%,103%,110%,122%,103%,101%,94.9%,104%
CN(C)c1nc(-c2cccs2)n2nc(-c3ccco3)cc2n1,53.5%,94%,104%,96.7%,36.3%,91.4%,93.9%,81.4%
COc1ccc(-c2cnc(-c3ccncc3-c3cccc(OC)c3)o2)cc1,37.2%,37.1%,4.88% (active),22.5%,16.4%,4.92% (active),17.3%,-28.6% (active)
OC(CCCCCCCCC(O)CN1CCc2ccccc2C1)CN1CCc2ccccc2C1 (stereo not drawn),99.6%,101%,99.8%,104%,95.9%,98%,102%,106%
COc1ccc(C(=O)OC2C(OC3C(O)COC(O[C@H]4C[C@H]5[C@@H]6CC=C7C[C@@H](O)CC[C@]7(C)[C@H]6CC[C@]5(C)[C@H]4[C@H](C)C(=O)CCC(C)C)C3OC(N)=O)OCC(O)C2O)cc1 (stereo partly drawn),1.19% (active),-2.62% (active),-63% (active),-62.1% (active),-21.1% (active),-7.43% (active),52.7%,27.4%
CCCCCCCCOC(=O)C(C)OC(=O)OCCOCCOC(=O)OC(C)C(=O)OCCCCCCCC (stereo not drawn),99.9%,107%,103%,106%,104%,102%,100%,104%
O=C(Nc1ccc([N+](=O)[O-])cc1)c1cc2ccccc2cc1O,1.61% (active),-14.2% (active),0.673% (active),4.63% (active),5.51% (active),-39.7% (active),5.37% (active),92.6%
Cc1cccc2nc3ccccc3c(Nc3ccc(NS(C)(=O)=O)cc3)c12,37.1%,81.7%,78.6%,34.2%,24.8%,31.8%,75.5%,55.5%
CCN(CC)CCNC(=O)C(F)(F)C(F)(F)C(F)(F)F,110%,98.7%,109%,104%,108%,96.2%,105%,101%
CC(C)(C)c1cc(C[P+](c2ccccc2)(c2ccccc2)c2ccccc2)cc(C(C)(C)C)c1O,-4.23% (active),-0.875% (active),-38% (active),10.6%,3.43% (active),5.83% (active),14.6%,-38.6% (active)
O=C(Nc1ccc(Br)cc1)c1ccc(Cl)c(Cl)c1,5.65% (active),60.6%,31.4%,34.7%,20.1%,20.8%,67.7%,9.99% (active)
COc1cnc2c(c1)C(=O)c1c-2n(CCCN2CCNCC2)c(=O)c2cc(Cl)ccc12,58.8%,45.7%,0.312% (active),-84.5% (active),-74.9% (active),-100% (active),54.4%,11.8%
